# Source: the supplement of paper PMC6555819
# Legend:
# Test in all cases: PBM binding z-score (relative to random genomic background probes); higher = stronger binding; sequences stand for … in GC…GCGATTGACAGCGTAGAATGAAGG
# [1] = system: PPARg:RXRa DBDmut IVT, anti-RXR (DBD mutation: RXRa K156A/R161A, NR concentration 270 nM, RXRa partner concentration 90 nM)
# Outline: (§1)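 The probes on custom Agilent 4×180K protein-binding microarrays were double-stranded, with 34-nt variable regions bearing direct-repeat seeds, single-nucleotide variants, half-site ablations and random human genomic background sequences. Incubation lasted 1 h with ligand-free nuclear receptor dimers in PBS pH 7.4, 2% milk, 0.02% Triton X-100, 1 mM DTT, 0.2 mg/mL BSA and 0.4 mg/ml salmon testes DNA. Antibodies against each partner (one per run) detected bound dimers, and fluorescence scans were regression-normalized. Binding z-scores take the random background probes as reference.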
# [2] = system: PPARg:RXRa IVT, anti-PPARg (NR concentration 270 nM, RXRa partner concentration 90 nM)
# Outline: as §1
# [3] = system: PPARg DBDmut:RXRa IVT, anti-PPARg (DBD mutation: PPARg1 K132A/R137A, NR concentration 270 nM, RXRa partner concentration 90 nM)
# Outline: as §1
# [4] = system: PPARg DBDmut IVT, anti-PPARg (DBD mutation: PPARg1 K132A/R137A, NR concentration 270 nM)
# Outline: as §1
# [5] = system: PPARg homodimer (NR concentration 180 nM)
# Outline: as §1
# [6] = system: PXR:RXRa (NR concentration 270 nM, RXRa partner concentration 90 nM)
# Outline: as §1
# [7] = system: PXR homodimer (NR concentration 270 nM)
# Outline: as §1
# [8] = system: RARa:RXR (NR concentration 270 nM, RXRa partner concentration 90 nM)
# Outline: as §1
# [9] = system: RARa homodimer (NR concentration 270 nM)
# Outline: as §1
# [10] = system: RARb:RXRa (NR concentration 270 nM, RXRa partner concentration 90 nM)
# Outline: as §1
Sequence,PBM binding z-score [1],PBM binding z-score [2],PBM binding z-score [3],PBM binding z-score [4],PBM binding z-score [5],PBM binding z-score [6],PBM binding z-score [7],PBM binding z-score [8],PBM binding z-score [9],PBM binding z-score [10]
CAGCCTGGGTCAGGGCCAGTATAGGAGGAACGTT,-0.161,1.32,-1.28,-1.68,0.728,0.109,-0.685,0.59,-0.125,2.83
CCTAGCAGGCAAGGGTCACTCAAGCATTTCGCTT,0.337,0.835,-1.27,-1.7,1.35,2.99,-0.946,3.86,-0.178,3.31
TCTCGGACGACACGAAGGTCAGAGCTTTCCAGAG,1.39,0.576,-1.3,-0.777,1.07,1.61,-0.245,1.95,0.13,2.8
CGTCCAAGTTCAAGGTAACGTAACAGAAAGCAGC,0.65,0.654,0.76,0.315,1.63,2.73,1.61,1.95,0.657,3.36
GCATATAGTTAATACAAGGTGAAAGTCCGATTGT,0.418,0.597,0.14,1.15,0.564,0.322,0.372,0.691,0.956,0.235
TCTTGTACATCAAGCAGGTTAAGAAAGCCTGAGT,1.65,0.61,0.553,1.57,0.286,0.6,0.247,0.598,-0.095,0.538
CGTCCAAGGTCAAAGGAGGTCAGTGAAGACAGAT,3.19,4.71,0.585,-0.349,3.39,6.84,3.62,5.79,0.875,5.6
AGAATGAGGTTACCCAAGATCAGGGAAACGCTTG,3.03,2.92,1.56,1.21,0.367,1.58,-0.185,2.03,-0.0633,1.82
TCCTGTAGATCAGCAGGTTAAGAAAGCTGGCCAA,1.6,-0.214,-0.0572,-0.0553,-0.125,0.286,-0.41,0.585,-0.442,0.219
CCGACTGGGTCAGAAAGGTTACCATACCATCCGG,3.31,3.92,0.245,-0.526,2.08,2.48,0.43,3.17,0.179,3.15
TCTCGGAGGACACGAGAGGTCAGAGCTCGACATC,1.28,1.31,-0.0103,-0.495,1.51,3.78,0.385,3.56,-0.143,3.84
CCTATCAGGCCAGGGTCACTCAAGCATTTCGCTT,0.0359,1.06,-1.33,-0.669,1.28,2.59,-0.206,3.5,0.157,2.74
TCGTATAGGTAAAGGTGAAAGTCGAACGATATGA,2.04,2.57,0.89,0.655,1.4,0.71,0.0439,1.58,0.749,2.07
AGAATGAGGTTACCAAAGATCAGGGAGACGCTTG,3.87,3.22,1.19,0.476,0.567,1.53,0.0174,1.99,0.112,2.15
CAGACTGGGGCAGAAAGGTTACCATACCATCCGG,2.77,3.01,-0.514,-0.142,2.11,1.39,-0.052,2.24,0.536,2.04
GCTAGTTGGTCAGTAATAGGTCACACACCGGTCG,1.6,2.79,-0.0555,-0.765,1.88,2.1,0.429,2.93,0.809,2.57
AGAATGAGGTTATACGTAGATCGGGGAAGAAAGT,4.33,2.22,0.772,-0.0447,1,1.43,0.718,1.92,0.264,1.58
GCAGACACGTGAAACGCAGGTAACTCAGGGTGGC,-1.12,-0.582,-0.764,-0.343,-2.11,-0.819,-0.73,-0.666,-0.899,-0.551
GCTGCTAGTTCAGGTTGGTCAGCTAACGGGTACG,-0.103,-0.56,-0.826,-0.845,-0.918,-0.166,0.0964,-0.23,-0.341,1.01
CGTCCAAGGTCAGAGATGTCAGTGAATGCCGAGT,2.09,2.19,-0.242,-0.744,0.984,2.43,1,2.65,0.429,4.54
GCTATTAGTTGAAAGGGAAACCGAATGATTCTCG,0.303,0.0307,0.646,0.468,0.766,-0.0354,0.0349,0.204,1.17,-0.128
CCTACTGGGCCACGAAAGGTCATCGATTCAGTGA,5.98,5.97,-0.47,0.605,4.31,5.62,0.616,6.08,0.927,4.17
CATACATGGTCAGCTAGGCCAGAGTAGGGACGGC,-0.304,0.125,0.136,-0.418,-0.795,-0.724,-0.583,-0.808,0.055,0.8
GATACAGGGTCTGCTAGAGGCCAGAGTATGGAAA,-0.826,-0.333,-1.05,-1.35,-0.406,-0.54,-0.558,-0.523,-0.148,0.305
